High-throughput results as filed in PubChem BioAssay.
This is one part of a sample in which hits are shown more often than they occur.
SARS PLpro yeast: blocks SARS-CoV papain-like protease in a yeast assay | actives 0.19% (n = 330,000) | Potency, µM (titrated, usually from 32.9 µM), most hits filed as activators | S. cerevisiae expressing SARS-CoV PLpro, growth rescue; calls by dose curve; note: nearly all actives have a fitted effect of over 55% in size
Shiga inhibitor: Shiga toxin inhibition. Vero cells, Shiga toxin protein synthesis inhibition reporter. inhibition, % at 38.7 µM. actives 9.2% (n = 290,000); in the data active = inhibition mostly above about 28%, no sharp cut-off; inactive = mostly below about 43%
CHX counter: affects cycloheximide protein synthesis inhibition readout, counter-screen; cell reporter, cycloheximide protein synthesis inhibition counterscreen; max response, %; actives 12% (n = 300,000); in the data active = max response mostly above about 13%, no sharp cut-off; inactive = mostly below about 14%; note: read at 38.3 µM for the half of the compounds with a filed dose
AmpC inh detg: inhibitors of E. coli AmpC beta-lactamase with detergent; AmpC hydrolysis of nitrocefin, absorbance 480 nm, 0.01% Triton; actives 0.041% (n = 370,000); Potency, µM (doses to about 114 µM), actives largely listed as inhibitors; AID 485294; note: nearly all actives have a fitted effect of over 25% in size
Target sequence (P00811 whole entry, looked up): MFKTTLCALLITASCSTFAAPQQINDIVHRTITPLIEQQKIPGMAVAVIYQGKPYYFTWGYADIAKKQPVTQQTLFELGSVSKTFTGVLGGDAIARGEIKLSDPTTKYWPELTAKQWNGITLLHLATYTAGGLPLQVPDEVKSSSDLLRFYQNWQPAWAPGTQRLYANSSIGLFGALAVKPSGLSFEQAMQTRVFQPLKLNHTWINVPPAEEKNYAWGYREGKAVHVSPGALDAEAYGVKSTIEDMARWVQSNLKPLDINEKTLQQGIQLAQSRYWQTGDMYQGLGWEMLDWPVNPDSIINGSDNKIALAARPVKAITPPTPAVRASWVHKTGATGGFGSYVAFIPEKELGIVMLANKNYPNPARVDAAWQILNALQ
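AmpC (5.3 nM in the dispensed reagent) in 20 mM phosphate pH 7.0 with 0.01% (detergent screen) or 0.0001% Triton X-100 was preincubated with compounds for 15 min at room temperature. Nitrocefin was then added from an 800 uM solution, and hydrolysis was followed at 480 nm.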
AmpC no deterg: AmpC beta-lactamase inhibition without detergent; P00811; AmpC nitrocefin hydrolysis, absorbance 480 nm, 0.0001% Triton; Potency, µM (highest dose often 57.1 µM), actives largely listed as inhibitors; actives 0.52% (n = 330,000); AID 485341; note: nearly all actives have a fitted effect of over 20% in size
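AmpC (5.3 nM in the dispensed reagent) in 20 mM phosphate pH 7.0 with 0.01% (detergent screen) or 0.0001% Triton X-100 was preincubated with compounds for 15 min at room temperature. Nitrocefin was then added from an 800 uM solution, and hydrolysis was followed at 480 nm.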
AMA1 RON2 block: disrupts binding of P. falciparum AMA1 to RON2; AlphaScreen AMA1-biotinylated RON2 peptide binding; Potency, µM (highest dose often 58.2 µM), most hits filed as inhibitors; actives 0.2% (n = 360,000); AID 720542; note: nearly all actives have a fitted effect of over 45% in size
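AMA1 (3D7) with his tag at 25 nM final met compounds first, then biotinylated RON2 peptide at 25 nM; detection used donor plus acceptor beads, 10 µg/mL apiece, read by AlphaScreen after 30 min at room temperature.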
Numbers stand for hits; - = inactive; ? = inconclusive; . = no result given; [ ] = another dose, or the depositor's remark. Unless noted, calls come from the whole dose curve; as a rule, active = well fitted curve in the direction sought with a large enough effect; inconclusive = small, poorly fitted or top-dose-only effect, or another doubt; inactive = no such curve, though single readings can be large; an effect the other way counts as inactive or inconclusive.

SMILES	SARS PLpro yeast	Shiga inhibitor	CHX counter	AmpC inh detg	AmpC no deterg	AMA1 RON2 block
N#Cc1cc2c(nc1SCc1nc3ccccc3[nH]1)CCC2	-	-	44	-	-	.
CC(C)(C)c1ccc(NC(=O)c2ccccc2)c([N+](=O)[O-])c1	-	121.6	35.4	-	-	-
COC(=O)CCCNC(=O)c1ccc(S(=O)(=O)NCc2ccco2)cc1	-	.	.	-	?	-
COc1cccc(NS(=O)(=O)c2ccc(NC(C)=O)cc2)c1	-	-	-	-	-	-
Cc1ccc(N(C)/N=C/c2ccc(Cl)cc2Cl)nn1	-	-	16.3	-	-	-
Cc1cccc(NC(=O)c2cnc3sccn3c2=O)c1	-	76.8	56.0	-	-	-
COc1ccc(S(=O)(=O)Cc2ccc(C(=O)NCc3ccc(C)cc3)o2)cc1	-	-	-	-	-	-
NC(=O)c1ccsc1NC(=O)COC(=O)c1ccccc1NCc1ccco1	-	107	33	-	-	-
CNc1cccccc1=S	-	-	-	-	-	?
CN(C)c1ccc(C(=O)N/N=C/c2ccccn2)cc1	-	75	58	?	-	-
NS(=O)(=O)c1ccc(N=Nc2ccc(O)c3ncccc23)cc1	-	-	-	-	?	-
COc1ccc(-c2nnc(N(C)C(=O)C3CCOC3)s2)cc1 (centres undefined)	.	.	.	.	.	-
CCN(CCNC(=O)CC1Oc2ccccc2NC1=O)c1ccccc1 (centres undefined)	-	-	-	-	-	-
Cc1ccc(NC(=O)COC(=O)C2=COCCO2)cc1	-	-	20	-	-	-
CCC(=NCCO)c1c(O)n(C2CCCCC2)c(=O)[nH]c1=O	-	-	-	-	-	-
CCOC(=O)c1sc(NC(=O)c2cc(-c3ccc(C)cc3)nc3ccccc23)c(C#N)c1C	-	-	-	-	-	-
COc1ccc(/C=N/Nc2cc(C)nc3c(C)cccc23)cc1	-	-	-	-	-	-
O=C(Nc1ccccn1)C(=O)N1CCCCC1	-	46.9	-	-	-	-
Cc1ccc2nc(-c3ccc(N4C(=N)SC5CS(=O)(=O)CC54)cc3)sc2c1 (centres undefined)	-	126.3	46.4	-	-	-
Cc1ccc(S(=O)(=O)N2CCCN(C)CC2)cc1	-	-	-	-	-	-
NNC(=O)c1ccccc1CO	.	.	.	.	.	-
CCc1ccc2c(c1)c(=O)c(C(=O)c1ccc(C)cc1)cn2CC(=O)Nc1ccccc1C	.	.	.	-	.	.
CCOc1ccc(N(CC(=O)NC2CCCCC2C)S(=O)(=O)c2c(C)noc2C)cc1 (centres undefined)	-	-	13.9	-	-	-
Oc1cccc(-c2nc3ccc4ccccc4c3c3c2CCC3)c1	-	127	59	-	-	-
Clc1ccc(CNc2ccc(N3CCN(Cc4ccccc4)CC3)cc2)cc1	-	-	-	-	-	7.94µM
SMILES	SARS PLpro yeast	Shiga inhibitor	CHX counter	AmpC inh detg	AmpC no deterg	AMA1 RON2 block
CSc1cccc(-n2cc(-c3ccc4c(c3)OCO4)[nH]c2=O)c1	-	83	29	-	-	-
CCn1c(SCc2cccc(F)c2)nc2c(c1=O)SCC2	-	-	-	-	-	?
O=C(Cn1cc2c(n1)CCCC2)NC1CCN(Cc2ccccc2)CC1	?	-	-	?	-	-
CC(=O)Nc1ccc2c(c1)nc1n2CCSC1	-	-	-	-	-	-
COc1ccc2nc(NC(=O)CCNC(=O)c3ccccc3Cl)sc2c1	-	76.6	32.6	-	-	-
N#Cc1nc(/C=C/c2ccccc2)oc1NCCCN1CCOCC1	-	83	33	-	-	-
S=C(NCc1cccnc1)Nc1ccc2c(c1)OCO2	-	-	26.9	?	-	-
CN(CC(=O)Nc1ccccc1)CC(=O)Nc1ccccc1Cl	-	31	19	-	-	-
O=C(O)CCC(C(=O)O)n1c(O)c(C2=c3ccccc3=NC2=O)sc1=S (centres undefined)	-	-	-	-	-	-
COc1cc(S(=O)(=O)Nc2ccc3nc(C)sc3c2)ccc1NC(C)=O	-	.	.	-	-	-
COc1ccc(OC)c2sc(N3CCc4ccccc4C3)nc12	-	-	-	?	-	-
CSc1ccc(CN(C)C(=O)CSCC(=O)Nc2ccc(C)cc2)cc1	-	.	.	-	-	-
O=C(NCCc1ccc(F)cc1)c1cc(=O)c2ccccc2o1	-	-	25	-	-	-
O=C(/C=C/c1ccco1)NC(=S)Nc1ccccc1O	-	92	19	-	-	-
COc1cc(-c2cc(C(=O)Nc3nc4ccccc4s3)c3ccccc3n2)cc(OC)c1OC	-	-	18	-	-	-
O=C(Nc1ccc(Br)cc1)c1cc(Br)cc(Br)c1O	.	93.0	41.8	.	.	.
Cn1c(SCC(=O)Nc2ccccc2F)nnc1-c1cccnc1	-	-	-	?	-	-
Cc1ccc(N=Nc2c(N)nn(-c3ccccc3)c2N)cc1	-	90.9	63.5	-	-	-[2.32 µM]
O=C(Nc1cccc(Cl)c1)c1ccccc1	-	.	.	-	-	-
N#CC(C#N)=NNc1ccc(OC(F)(F)F)cc1	.	60	44	.	.	.
CCCCN(CCCC)CCn1cnc2c([nH]c3ccc(OC)cc32)c1=O	-	-	-	?	20µM	-
O=C(NCCCN1CCOCC1)C(=O)NCC1OCCCN1S(=O)(=O)c1cc(F)ccc1F (centres undefined)	-	-	-	-	-	-
COc1ccc(N2CCN(c3nc(Nc4ccc(C)c(F)c4)nc(N4CCCC4)n3)CC2)cc1	-	-	-	-	-	?
COc1ccccc1CNc1ncc(-c2ccccc2)n1C	-	40	21	-	-	-
CC(C)(C)NC(=O)COC(=O)c1ccccc1NC(=O)c1ccco1	-	-	-	-	-	-
SMILES	SARS PLpro yeast	Shiga inhibitor	CHX counter	AmpC inh detg	AmpC no deterg	AMA1 RON2 block
CCc1cccc2c1NC(=O)C21N2CCCC2C(C(=O)c2ccc3ccccc3c2)C12C(=O)Nc1ccccc12 (centres undefined)	-	-	-	-	-	-
O=C(COc1ccccc1)NCCSCc1ccco1	-	-	-	-	-	-
Fc1ccc(NCc2nnc(SCc3ccccc3)o2)cc1	-	-	-	-	-	-
CN1C(=O)c2ccccc2Sc2ccc(NC(=O)Cc3c(F)cccc3Cl)cc21	.	.	.	-	.	.
O=C1Cc2ccccc2C(=O)N1c1ccccc1	-	-	-	-	-	-
Cc1ccc(C(=O)Oc2oc(-c3ccccc3)nc2C=Nc2ccc(N(C)C)cc2)cc1	-	130	78	-	-	-
